sEH activator = increases human soluble epoxide hydrolase activity; P34913; purified human sEH enzymatic activity, activator screen; activation, % at 2 µM; 91,000 tested, 0.04% active; AID 717; in the data active = activation above about 37%
CYP2C9 act = increases human cytochrome P450 2C9 activity; P11712; recombinant CYP2C9, luciferin-H conversion, luminescence; active compounds read high; factor 1 = untreated enzyme, 0 = blocked; activation factor at 5 µM; 96,000 tested, 1.4% active;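 active = activation factor of 2 or more for CYP2C9 at a 5 µM dose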
Target sequence (P11712 whole entry, looked up): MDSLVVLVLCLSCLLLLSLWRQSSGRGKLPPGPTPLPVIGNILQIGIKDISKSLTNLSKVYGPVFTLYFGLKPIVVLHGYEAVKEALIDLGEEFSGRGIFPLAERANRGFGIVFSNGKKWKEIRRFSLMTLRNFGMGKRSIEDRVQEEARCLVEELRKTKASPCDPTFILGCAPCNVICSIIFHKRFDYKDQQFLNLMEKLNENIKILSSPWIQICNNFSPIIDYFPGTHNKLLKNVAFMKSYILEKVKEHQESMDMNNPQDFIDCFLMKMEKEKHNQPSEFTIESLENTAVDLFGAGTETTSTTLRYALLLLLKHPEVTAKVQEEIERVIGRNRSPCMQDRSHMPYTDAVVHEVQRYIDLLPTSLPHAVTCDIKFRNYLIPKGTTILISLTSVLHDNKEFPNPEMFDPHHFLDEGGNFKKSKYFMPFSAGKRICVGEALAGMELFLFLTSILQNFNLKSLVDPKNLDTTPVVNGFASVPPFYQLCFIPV
CYP2C9 inh = blocks human cytochrome P450 2C9. P11712. CYP2C9 Supersomes, luciferin-H conversion, luminescence. inhibition, % at 5 µM. 96,000 tested, 20% active. AID 777;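 active = blocking of liver enzyme CYP2C9 beyond about 50% at 5 µM, limit read from the data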
CYP2C19 inh = human CYP2C19 inhibition; AID 778; CYP2C19 Supersomes, luciferin-H EGE luminescence, 30 min; 96,000 tested, 21% active; inhibition, % at 5 µM; P33261;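 active = CYP2C19 inhibition above a set limit at 5 µM in the primary screen, cut at about 50% in these data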
sEH inh = soluble epoxide hydrolase (human) inhibition | P34913 | recombinant human sEH enzymatic activity assay | inhibition, % at 2 µM | 91,000 tested, 0.34% active | AID 707; in the data active = inhibition above about 80%
CYP2C19 act = cytochrome P450 2C19 (human) activation; 96,000 tested, under 10 active; AID 1025; P33261; activation factor at 5 µM; recombinant CYP2C19, luciferin-H EGE luminescence; active compounds read high; 0 = fully inhibited enzyme, 1 = untreated enzyme;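 active = activation factor of at least 2 at 5 µM in the primary screen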
Of the large screens only hits and unclear results are named; the others gave an inactive call. The list is not random: actives were taken first. Their share in the collection is about 27%.

Cc1ccc(NC(=O)CO/N=C(\N)c2nonc2N)cc1	CYP2C19 inh 70
O=C1Nc2ccc(S(=O)(=O)NCc3ccco3)c3cccc1c23	none (no result: CYP2C9 act, CYP2C9 inh, CYP2C19 inh, CYP2C19 act)
C=CCNC(=O)c1onc(CSc2ccccc2CC)c1C(=O)O	CYP2C9 inh 79.8
Oc1ccc(C2=Nn3c(nnc3-c3ccco3)SC2)cc1O	none
COC(=O)CSc1nnc2n1C(C)(C)Cc1ccccc1-2	none
CC(C)C(NC(=O)CNC(=O)OC(C)(C)C)C(=O)NCc1ccccc1 (stereo unspecified)	none
COC(=O)c1[nH]c2cc(OC)ccc2c1NC(=O)c1nonc1C	none
O=C(c1csc2c1CCCC2)N1CCN(c2ccccc2)CC1	CYP2C9 act 2
CCCCc1ccc(NC(=O)C2CCN(S(C)(=O)=O)CC2)cc1	none
Cc1ccc(N=N/C(=C\O)C(=O)c2ccncc2)cc1	CYP2C9 inh 88, CYP2C19 inh 95
O=C(NCc1ccco1)c1ccc2c(=O)n(CCC3=CCCCC3)c(=O)[nH]c2c1	none
CCOC(=O)N1CCN(c2c(NCc3ccccn3)c(=O)c2=O)CC1	none (no result: sEH activator, sEH inh)
CCCc1[nH]nc2c1C(c1cc(OC)ccc1F)C(C#N)=C(N)O2 (stereo unspecified)	CYP2C9 inh 88.5, CYP2C19 inh 81.0
Cc1nnc2sc(-c3ccc(NC(=O)c4ccc(-c5ccc(Cl)cc5Cl)o4)cc3)nn12	none (no result: CYP2C9 act, CYP2C9 inh, CYP2C19 inh, CYP2C19 act)
COc1ccc(OC)c(C2=Nn3c(nnc3-c3ccco3)SC2)c1	CYP2C9 inh 69, CYP2C19 inh 85
C=CCn1c(=O)c2ccccc2n2c(SCC(=O)c3ccccc3)nnc12	CYP2C9 inh 70.6, CYP2C19 inh 81.8 (no result: sEH activator, sEH inh)
Clc1cccc(Cl)c1Cn1cnc2c(NCc3ccco3)ncnc21	none
CC1CCN(C(=O)Cn2nc(C(F)(F)F)c3c2CCCC3)CC1	none
CCOC(=O)C1CCN(C(=O)Cn2cc3c(n2)CCC(C)C3)CC1 (stereo unspecified)	none (no result: sEH activator, sEH inh)
CCC(C)(C)n1nnnc1C(c1ccc(O)c(OC)c1)N1CCc2ccccc2C1 (stereo unspecified)	none
COc1cccc(N(C(=O)Cn2nnc(-c3ccc(C)cc3)n2)C(C(=O)NC(C)(C)C)c2c[nH]c3ccccc23)c1 (stereo unspecified)	CYP2C9 inh 88
C=CCSc1nnc(NC(=O)CSc2nc(CCC)cc(=O)[nH]2)s1	CYP2C19 inh 51
CCCCOC(=O)n1c(SCC(=O)N(C)C)nc2ccccc21	CYP2C9 inh 77
O=C(Nc1ccc2c(c1)OCO2)c1ccc(Br)s1	CYP2C19 inh 54
O=C(c1cc(-c2cccc(O)c2)on1)N1CCOCC1	CYP2C19 inh 59 (no result: sEH activator, sEH inh)
N#Cc1c(C(F)(F)F)cc(-c2ccc(Cl)c(Cl)c2)nc1SCCN1CCOCC1	none
COc1ccc(OC)c(C2CC(=O)N3CN(c4cccc(Cl)c4)CSC3=C2C#N)c1 (stereo unspecified)	CYP2C9 inh 90.4, CYP2C19 inh 70.1
CCC1CCCCN1C(=O)CSc1nnc(-c2ccc(OC)cc2)o1 (stereo unspecified)	CYP2C19 inh 85
COc1ccc(NC(=O)CSc2nnc(-c3ccccc3)n2Cc2ccco2)c(OC)c1	CYP2C9 inh 86, CYP2C19 inh 91
Cc1ccc(C)c(-n2nnnc2SCC(=O)Nc2cccc(-c3nnc4n3CCCCC4)c2)c1	none
O=C(COc1ccc(S(=O)(=O)NC2CCCCC2)cc1Cl)NCC1CCCO1 (stereo unspecified)	CYP2C9 inh 90, CYP2C19 inh 58
COC(=O)c1cn(C(=O)c2ccccc2F)nc1N	none
COc1ccc(NC(=O)C2CCN(C(=O)c3ccc(OC)cc3)CC2)cc1	none
O=C(Nc1ccc(Cl)cc1)N1CCCN(Cc2ccccc2F)C1	none
O=C(CSc1ncn[nH]1)Nc1ccccc1Sc1ccc(Cl)cc1	CYP2C9 inh 93.3, CYP2C19 inh 97.9
CCC1Sc2ccccc2N(CC(=O)NCCC(C)C)C1=O (stereo unspecified)	none
Cc1cc(-c2n[nH]c(=S)o2)c(C)n1-c1ccccc1	none
CCOC(=O)C1=C(N)OC2=C(C(=O)CC(C)(C)C2)C1c1ccoc1 (stereo unspecified)	CYP2C9 inh 67.4, CYP2C19 inh 64.3
O=C(CCCN1C(=O)c2ccccc2C1=O)NCC1CCCO1 (stereo unspecified)	none
CC(=O)c1cc2c(cc1NS(=O)(=O)c1ccccc1)OCO2	CYP2C9 act 2.8, CYP2C19 inh 88
